KB-3-1 cytotox – KB-3-1 parental cell cytotoxicity. KB-3-1 viability, CellTiter-Glo ATP luminescence, 72 h. Potency, µM (series often up to 46.1 µM), most hits filed as cytotoxic. AID 1347075. 1.4% of 400,000 active; further: on the % scale 0 is the no-effect control and ±100 the full control effect; nearly all actives have a fitted effect of over 60% in size
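Using CellTiter-Glo luminescence, growth of non-resistant KB-3-1 adenocarcinoma cells is assessed 72 h after pin-tool compound addition at 37 °C. Normalized responses across the concentration series yield fitted curves.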
TGFb inhibitor – inhibitors of TGF-b signaling; HepG2 CAGA-GFP TGF-b/SMAD3 reporter, GFP fluorescence, 18 h; TGF-beta stimulated, 500 pg/mL final; Potency, µM (series often up to 46.1 µM), without a hit: at the top dose activity, negative = inhibition, usual class: inhibitors; 1.2% of 410,000 active; AID 588855; further: on the % scale 0 is the no-effect control and ±100 the full control effect; nearly all actives have a fitted effect of over 65% in size
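Per well, imaged GFP fluorescence of HEPG2 CAGA-GFP cells gives the signal; cells get compound, then TGF-beta (500 pg/mL final), 18 h at 37 degrees C; %Activity versus -TGF-beta and +DMSO controls.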
ATXN viability – cell viability loss in ATXN counter-screen. S2 cells (HEK-293 line with an ATXN2-luciferase reporter) viability, CellTiter-Fluor protease fluorescence, 24 h. Potency, µM (doses to about 56.7 µM), actives largely listed as cytotoxic. 0.49% of 400,000 active. AID 651635; further: nearly all actives have a fitted effect of over 40% in size
HepG2 tox-1 – counter-screen for TGF-b inhibitors: cytotoxicity in HepG2 cells; Potency, µM (titrated, usually from 46.1 µM), without a hit: at the highest dose activity change, negative = cytotoxicity, actives largely listed as cytotoxic; AID 588856; 0.76% of 410,000 active; HepG2 CAGA-GFP viability, ATP luminescence, 18 h
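CellTiter-Glo luminescence gave cytotoxicity after 18 hours at 37 degrees C. The cells were HepG2 CAGA-GFP in 1% FBS DMEM, stimulated with 500 pg/mL TGF-beta after compound addition. %Activity was normalised to no-cell wells (complete cell-killing) and DMSO (no toxicity), and curves were fitted and classified.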
ATXN2 expr inh – inhibitors of ATXN2 expression; Potency, µM (doses to about 57 µM), without a hit: top-dose activity change, negative = inhibition, usual class: inhibitors; AID 1745845; HEK-293 ATXN2-luciferase reporter, luminescence, 24 h; 0.72% of 360,000 active; further: on the % scale 0 is the no-effect control and ±100 the full control effect; nearly all actives have a fitted effect of over 55% in size
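qHTS (up to 57 uM final) was run with 24 h compound exposure of reporter cells at 37 °C. Each well was multiplexed: SteadyGlo luminescence measured ATXN2-luciferase expression after a fluorogenic Gly-Phe-AFC viability readout (25 uM final).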
KB-V1 MDR tox – KB-V1 MDR subline cytotoxicity; KB-V1 MDR cells viability, CellTiter-Glo, 72 h; Potency, µM (series often up to 46.1 µM), actives largely listed as cytotoxic; 3.4% of 400,000 active; AID 1347076; further: on the % scale 0 is the no-effect control and ±100 the full control effect; nearly all actives have a fitted effect of over 60% in size
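In this primary screen, KB-V1 cells overexpressing P-gp are incubated with library compounds (lowest to highest concentration) for 72 h at 37 degrees C before a luminescent ATP viability read.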
TGFb confirm – confirmation of TGF-b signaling inhibitors in HepG2 reporter cells. shares compounds with TGFb inhibitor. Potency, µM (titrated, usually from 46.1 µM), for the others: at the highest dose activity, negative = inhibition, most hits filed as inhibitors. AID 720534. HepG2 CAGA-GFP TGF-b reporter, GFP fluorescence, 18 h; cells stimulated with TGF-beta, 500 pg/mL. 63% of 1,600 active; further: on the % scale 0 is the no-effect control and ±100 the full control effect; nearly all actives have a fitted effect of over 65% in size
HepG2 tox-2 – toxic to HepG2 cells in TGF-b counterscreen. HepG2 CAGA-GFP viability, ATP luminescence, 18 h; cells stimulated with TGF-beta, 500 pg/mL. 27% of 1,600 active. Potency, µM (top dose mostly 46.1 µM), for the others: at the highest dose activity, negative = cytotoxicity, hits mostly inhibitors. shares compounds with TGFb inhibitor; further: on the % scale 0 is the no-effect control and ±100 the full control effect; nearly all actives have a fitted effect of over 70% in size
CCL64 TGFb inh – blocks TGF-b signaling in CCL64 reporter cells | shares compounds with TGFb inhibitor | CCL64 CAGA-GFP reporter, TGF-b stimulated, GFP fluorescence, 18 h | Potency, µM (highest dose often 46.1 µM), without a hit: top-dose activity, negative = inhibition, usual class: inhibitors | 41% of 1,600 active | AID 720536; further: nearly all actives have a fitted effect of over 65% in size
TGFb COP inh – blocks TGF-b signaling in HepG2 COP reporter. shares compounds with TGFb inhibitor. HepG2 COP-GFP TGF-b reporter, GFP fluorescence, 18 h; cells stimulated by added recombinant TGF-beta. Potency, µM (doses to about 46.1 µM), for inactives: at the highest dose activity, negative = inhibition, most hits filed as inhibitors. 3% of 1,600 active. AID 720537; further: nearly all actives have a fitted effect of over 70% in size
Starred values were filed as active, the others as inactive. Sampled rows, rich in hits. Any-hit rate of the full collection: about 5.9%. The call rests on the fitted dose curve; in most records, active means well fitted curve in the direction sought with a large enough effect; inconclusive means small, poorly fitted or top-dose-only effect, or another doubt; inactive means no such curve, though single readings can be large; an effect the other way counts as inactive or inconclusive. Potency means the concentration at half of the fitted maximal effect.

For COC(=O)[C@]1(Cc2ccccc2)N[C@H](CN(C)C(=O)Nc2ccc(C(F)(F)F)cc2)[C@@H]2C(=O)N(Cc3ccccc3)C(=O)[C@@H]21 the results were KB-3-1 cytotox inactive, TGFb inhibitor 10µM*, ATXN viability inactive, HepG2 tox-1 -29%, ATXN2 expr inh -25%, KB-V1 MDR tox inconclusive, TGFb confirm 21µM*, HepG2 tox-2 -27%, CCL64 TGFb inh 8.2µM* and TGFb COP inh -4%.
`COc1ccc(C(=O)/C(C#N)=N/Nc2ccccc2[N+](=O)[O-])cc1` gave KB-3-1 cytotox inconclusive, TGFb inhibitor 1.1µM*, ATXN viability inconclusive, HepG2 tox-1 -18%, ATXN2 expr inh -9%, KB-V1 MDR tox inactive, TGFb confirm 10µM*, HepG2 tox-2 inconclusive, CCL64 TGFb inh inconclusive and TGFb COP inh 1%.
Screening Cc1nc2cc(NC(=O)[C@@H]3C[C@@H](Sc4ccccn4)CN3C3CCCCCC3)ccc2s1 returned ATXN viability inactive.
COc1ccc2cc([C@H](C)C(=O)N(C)Cc3ccccc3N3CCCC3)ccc2c1 was read as KB-3-1 cytotox inactive, TGFb inhibitor 10µM*, ATXN viability inactive, HepG2 tox-1 -30%, ATXN2 expr inh -23%, KB-V1 MDR tox inconclusive, TGFb confirm 8.2µM*, HepG2 tox-2 inconclusive, CCL64 TGFb inh inconclusive and TGFb COP inh 34%.
For CC(=O)/C(C#N)=C1\NC(=O)C(Cc2ccc(F)cc2)S1 (stereo not drawn) the results were KB-3-1 cytotox inconclusive, TGFb inhibitor 1%, ATXN viability inactive, HepG2 tox-1 -5%, ATXN2 expr inh 89% and KB-V1 MDR tox inactive.
For COc1cc(/C=C/c2ccc3c(Br)cc(Br)c(O)c3n2)ccc1O the results were KB-3-1 cytotox inconclusive, TGFb inhibitor inconclusive, ATXN viability inconclusive, HepG2 tox-1 -45% and KB-V1 MDR tox inactive.
`CCc1nn(CC(=O)NC(C)CC)c(=O)c2cc3occc3n12` (stereo not drawn) gave KB-3-1 cytotox inactive, TGFb inhibitor inconclusive, ATXN viability inactive, HepG2 tox-1 5%, ATXN2 expr inh 1% and KB-V1 MDR tox inactive.
CS(=O)(=O)c1ccc2nc(NC(=O)Nc3cccc(Cl)c3)sc2c1 was read as KB-3-1 cytotox inactive, TGFb inhibitor 2.2µM*, ATXN viability inconclusive, HepG2 tox-1 -39%, ATXN2 expr inh -16%, KB-V1 MDR tox inconclusive, TGFb confirm 16µM*, HepG2 tox-2 inconclusive, CCL64 TGFb inh inconclusive and TGFb COP inh 21%.

Bioassay records: PubChem, National Center for Advancing Translational Sciences (NCATS)
